Inconclusive results are not listed. A number with no mark means an inactive call. Calls of active or inactive are those of the source. Calls follow the shape of the full dose curve.
These compounds were tested against Acetylcholinesterase (Homo sapiens) (UniProt P22303) (assay: Acetylcholinesterase (AChE) small molecule antagonists: colormetric cell-based qHTS assay (AID 1347395; also: nearly all actives have a fitted effect of over 30% in size)). Settings: SH-SY5Y cells AChE activity, colorimetric (Ellman); series mostly up to 115 µM; activity, negative = inhibition: at the top concentration.
Procedure, shortened: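 AChE inhibition read colorimetrically via DTNB–thiocholine in SH-SY5Y cells. Compound 30 min, substrate 90 min, both 37 C.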
% is scaled to controls: 0 for no effect and ±100 for the full control effect.

Acetylcholinesterase (Homo sapiens), sequence (P22303 whole entry, looked up): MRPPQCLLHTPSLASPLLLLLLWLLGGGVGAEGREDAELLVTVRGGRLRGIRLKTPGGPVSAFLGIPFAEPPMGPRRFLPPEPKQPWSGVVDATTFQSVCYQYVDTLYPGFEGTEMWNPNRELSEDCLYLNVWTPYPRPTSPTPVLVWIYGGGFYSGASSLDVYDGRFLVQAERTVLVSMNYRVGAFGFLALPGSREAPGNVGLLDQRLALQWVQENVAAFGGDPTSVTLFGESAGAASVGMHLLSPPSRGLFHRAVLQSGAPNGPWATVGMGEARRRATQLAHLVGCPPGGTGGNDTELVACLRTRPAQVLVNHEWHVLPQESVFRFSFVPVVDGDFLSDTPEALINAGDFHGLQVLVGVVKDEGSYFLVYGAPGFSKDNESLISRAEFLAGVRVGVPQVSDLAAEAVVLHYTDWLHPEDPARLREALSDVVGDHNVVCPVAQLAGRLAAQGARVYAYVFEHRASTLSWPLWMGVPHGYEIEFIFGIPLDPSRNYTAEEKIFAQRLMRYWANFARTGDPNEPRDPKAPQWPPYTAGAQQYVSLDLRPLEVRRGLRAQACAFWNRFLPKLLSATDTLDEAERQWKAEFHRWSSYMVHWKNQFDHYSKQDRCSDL

| SMILES | activity, negative = inhibition | Potency |
| --- | --- | --- |
| COC(=O)c1cc(Cl)ccc1NS(=O)(=O)C(F)(F)F | 2.94% [at 52.9 µM] |  |
| CC(C)=CCC[C@](C)(O)[C@@H]1CC=C(C)CC1 | 1.57% |  |
| COc1ccccc1N1CCN(CCCCNC(=O)c2ccc(-c3ccc(C(C)=O)cc3)cc2)CC1 | -2.16% [at 52.9 µM] |  |
| C=CCNCC=C |  | inactive |
| CCCC(=O)Nc1ccc(O)c(C(C)=O)c1 | 1.01% [at 52.9 µM] |  |
| CN(C)CCCN(C)C | 3.16% [at 10.5 µM] |  |
| O=C1c2ccccc2C(=O)C1c1nc2ccccc2c(Br)c1O | -2.38% |  |
| O=C1CCCCCCCCCCCCCC1 | -0.405% |  |
| Cc1ccc(S(=O)(=O)NCl)cc1 |  | inactive |
| CCCCCCCCCCCCCCCCCCOCCO | 0.0969% [at 23.6 µM] |  |
| C[C@]12CCC(=O)C=C1CC[C@@H]1[C@@H]2[C@@H](O)C[C@@]2(C)[C@H]1CC[C@]2(O)C(=O)COC(=O)CCC(=O)O | 3.66% [at 52.9 µM] |  |
| CNC1(C)C2CCC(C2)C1(C)C (stereo not given) | 4.04% [at 52.9 µM] |  |
| C[Si]1(C)O[Si](C)(C)O[Si](C)(C)O[Si](C)(C)O[Si](C)(C)O1 | -2.02% |  |
| O=C(O)CNC(=O)c1ccccc1 | 1.68% [at 52.9 µM] |  |
| O=C(O)C(=O)O |  | inactive |
| Cc1ncc(COP(=O)(O)O)c(C=O)c1O | 2.85% [at 52.9 µM] |  |
| CCOc1c(N2CCOCC2)cnn(C)c1=O | 1.59% [at 52.9 µM] |  |
| CC(=O)CCC(=O)O |  | inactive |
| C[C@H]1COc2c(C3(N)CC3)c(F)cc3c(=O)c(C(=O)O)cn1c23 | 0.589% [at 52.9 µM] |  |
| CC1=CC[C@@H]2C[C@H]1C2(C)C | 7.66% [at 23.6 µM] |  |

| SMILES | activity, negative = inhibition | Potency |
| --- | --- | --- |
| Nc1cc([N+](=O)[O-])ccc1Cl | -3.35% |  |
| CN1CCC(OC(c2ccccc2)c2ccccc2)CC1 | -7.64% [at 52.9 µM] |  |
| CC(=O)OC[C@H]1O[C@@H](OC(C)=O)[C@H](OC(C)=O)[C@@H]1OC(C)=O | 1.79% [at 52.9 µM] |  |
| CCO[Si](CC(C)C)(OCC)OCC | 0.946% |  |
| CCCNC(C)(C)COC(=O)c1ccccc1 | -0.0126% [at 52.9 µM] |  |
| Cc1nnc(C(=O)NC(C)(C)c2nc(C(=O)NCc3ccc(F)cc3)c(O)c(=O)n2C)o1 | -8.97% [at 52.9 µM] |  |
| Cc1ccc(NC=O)c(C)c1 | 2.21% |  |
| Nc1nc(F)nc2c1ncn2[C@@H]1O[C@H](CO)[C@@H](O)[C@@H]1O | 0.44% [at 52.9 µM] |  |
| Cc1cccc(C(=O)O)c1O | -3.03% [at 52.9 µM] |  |
| CCCCCCOCCO |  | inactive |
| O=C(O)CN(CC(=O)O)CC(=O)O |  | inactive |
| CC1=C(C(=O)O)N2C(=O)[C@@H](NC(=O)[C@H](N)C3=CCC=CC3)[C@H]2SC1 | -1.45% [at 52.9 µM] |  |
| Nc1ccc(N)c2c1C(=O)c1ccccc1C2=O | 1.88% |  |
| Cc1cc(O)c(Cl)cc1C | -4.83% |  |
| COCC(=O)Nc1c(I)c(C(=O)NCC(O)CO)c(I)c(C(=O)N(C)CC(O)CO)c1I (stereo not given) | 4.4% [at 52.9 µM] |  |
| CCCCCC[C@@H](O)C/C=C\CCCCCCCC(=O)OC | -2.39% |  |
| CC1=C(/C=C/C(C)=C/C=C/C(C)=C/C(=O)Nc2ccc(O)cc2)C(C)(C)CCC1 |  | inactive |
| CCN(CC)CCNC(=O)c1cc(S(C)(=O)=O)ccc1OC | -10.9% [at 52.9 µM] |  |
| CCCCCCOC(C)=O |  | inactive |
| O=c1cc[nH]c(=S)[nH]1 |  | inactive |
